Only some compounds are listed: those with a hit (about 6% of all), similar ones and a draw of the others.
D1 antagonist – blocks dopamine activation of the human D1 receptor. 3.2% of 360,000 active. activity change, negative = inhibition, % at 10 µM. P21728. AID 504652. HEK293 TREx D1 cells, calcium flux, dopamine EC80; hits give low values; in the data active = activity change below about -30%; also: % is scaled to controls: 0 for no effect and ±100 for the full control effect
Target sequence (P21728 whole entry, looked up): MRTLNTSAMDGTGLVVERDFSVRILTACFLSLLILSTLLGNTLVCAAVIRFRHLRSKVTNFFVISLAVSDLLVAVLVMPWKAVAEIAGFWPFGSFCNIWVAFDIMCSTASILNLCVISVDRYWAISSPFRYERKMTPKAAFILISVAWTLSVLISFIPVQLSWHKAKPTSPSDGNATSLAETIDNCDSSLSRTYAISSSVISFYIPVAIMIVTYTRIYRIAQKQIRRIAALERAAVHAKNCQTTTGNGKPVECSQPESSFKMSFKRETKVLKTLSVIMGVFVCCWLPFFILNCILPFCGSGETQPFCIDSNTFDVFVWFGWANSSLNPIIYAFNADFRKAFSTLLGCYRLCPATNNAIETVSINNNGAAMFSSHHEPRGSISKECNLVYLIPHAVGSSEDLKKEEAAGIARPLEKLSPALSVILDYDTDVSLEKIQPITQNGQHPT
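Allosteric or orthosteric antagonism assessed as attenuation of the calcium response to EC80 dopamine, added 180 s after compound, in induced HEK293 Trex D1 cells loaded with no-wash calcium dye.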
DRD3 agonist – activates the human D3 dopamine receptor | 0.58% of 410,000 active | P35462 | max activation, % | D3R DiscoveRx beta-arrestin cells, luminescence, 90 min; in the data active = max activation above about 30%; also: 0% is about no effect
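Agonist-mode cell screen: cells plated at 1500/well and incubated overnight at 37 °C, then exposed to library compounds for 90 min at 37 °C. Detection reagent was added for 30–60 min at room temperature, and luminescence was read.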
DRD3 antagonist – blocks the human D3 dopamine receptor; P35462; D3R cells, DiscoveRx beta-arrestin luminescence, antagonist mode; hits give low values; max response, negative = inhibition, %; 2.5% of 360,000 active; AID 652054; in the data active = max response below about -50%; inconclusive = no clear call, values can overlap the other calls; also: % is scaled to controls: 0 for no effect and ±100 for the full control effect
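Cells plated overnight at 1500 cells/well, then exposed to library compounds with dopamine controls for 90 minutes at 37 degrees C. DiscoveRx reagent added for 30–60 minutes at room temperature; luminescence read, quantitative HTS format.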
D1 ag – activates the human D1 dopamine receptor; P21728; HEK293 T-REx D1 cells, calcium flux, agonist mode; activation, % at 2 µM; 1% of 360,000 active; in the data active = activation above about 30%; also: 0% is about no effect
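Inducible HEK293 T-REx D1 cells, force-coupled to calcium signalling, were plated at 4000 cells/well with tetracycline and held overnight at 30 C. After no-wash calcium dye loading, compound-evoked calcium rise over 180 s flagged agonists.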
D1 PAM – enhances dopamine response at the human D1 receptor; P21728; HEK293 TREx D1 cells, calcium flux, dopamine EC20 potentiation; potentiation, % at 10 µM; 0.036% of 360,000 active; in the data active = potentiation above about 30%; also: 0% is about no effect
The depositor's hits bear a star; ? = inconclusive; . = not tested or not shown.

SMILES | D1 antagonist | DRD3 agonist | DRD3 antagonist | D1 ag | D1 PAM
Cc1cc(C)n(C(=O)CCCC(=O)n2nc(C)cc2C)n1 | -31.6* | 2.1 | 9.0 | 2.2 | -10.4
CCc1ccc(NC(=O)Nc2cccc(OC)c2)cc1 | -31.4* | -10.2 | 2.1 | 9.0 | -1.1
Cc1nccn1CCOc1ccccc1Cl | -34.5* | -8.3 | -22.2 | 7.2 | -7.4
Cc1sc2ncn(CC(=O)N3CCN(c4ccccc4F)CC3)c(=O)c2c1S(=O)(=O)N1CCN(c2ncccn2)CC1 | -11.8 | 9.4 | . | 0.8 | -1.4
CCc1cccc(-n2c(=O)c3cccnc3n2CC(=O)Nc2ccc(OC)c(Cl)c2)c1 | -63.2* | 6.1 | . | 4.4 | -6.8
N#Cc1ccc(OC(=O)c2cc(-c3ccc(Cl)cc3)on2)cc1 | -38.0* | -8.4 | . | 2.7 | -0.3
COc1ccc(CNC(=O)Cc2csc3nc(-c4ccc(C)cc4)cn23)cc1 | -4.5 | 6.8 | . | 0.1 | -2.2
CC(C)n1cc(C(=O)c2cc(Br)ccc2O)cc(C#N)c1=O | 1.6 | 6.4 | -67.0* | 0.1 | -1.4
O=C1C=CC(=O)N1c1ccc2c(c1)C(NC(=O)C(F)(F)F)c1ccccc1-2 (configuration not stated) | . | -26.4 | -61.7* | . | .
COC(=O)C1(Cc2cc(-c3ccc(OC)cc3OC)no2)CCN(C(=O)OC(C)(C)C)CC1 | -3.6 | 77.1* | -13.1 | -1.5 | -0.7
Cc1ccc(Cn2ccsc2=NC(=O)COC(=O)C(C)C)cc1 | -48.2* | -0.2 | 10.5 | 0.4 | -0.8
CCOC(=O)CC(=O)CSc1nc2ccsc2c(=O)n1Cc1ccccc1 | 7.4 | -5.4 | . | 1.6 | -2.1
O=C(CCNS(=O)(=O)c1ccc2c(c1)CCN2C(=O)C1CC1)N1CCN(c2ccc(F)cc2)CC1 | -37.0* | -11.0 | . | 8.0 | -5.7
O=C(Nc1ccccc1)c1ccccc1NS(=O)(=O)c1ccc(Cl)s1 | -35.0* | 21.5 | 11.8 | 29.7 | -8.2
Cc1ccc(CNC(=O)c2cnc3c(-c4ccccc4)c(C)nn3c2C)o1 | -23.4 | 5.5 | . | -0.2 | -3.2
COc1cccc(C(=O)Nn2cnnc2)c1 | -6.6 | 30.5* | 0.9 | 1.7 | -7.2
COc1cccc(CN(C(=O)c2ccc(C(C)(C)C)cc2)C2CCS(=O)(=O)C2)c1 (configuration not stated) | -17.9 | 8.6 | . | -0.3 | -1.0
CCOc1ccccc1NC(=O)C(C)Sc1nc2c(c(=O)[nH]1)CCCC2 (configuration not stated) | 13.1 | 1.9 | . | -0.3 | -1.3
Cc1cccn2c(=O)c(C(=O)N3CCN(c4ccccc4)CC3)cnc12 | 13.7 | -15.7 | . | -1.2 | 0.6
O=C(COC(=O)c1ccc(O)cc1O)Nc1ccc2ccccc2c1 | -37.3* | 0.5 | -2.5 | 5.1 | -3.3
Cc1cccc(C(=O)Nc2cccc(OCc3cc(=O)n4ccccc4n3)c2)c1 | -71.0* | -11.5 | . | -1.1 | -6.3
S=C(NCc1ccccc1)Nc1ccncc1 | -55.9* | 16.4 | 9.0 | 7.7 | -17.4
NC(=O)CSc1nccn1Cc1ccccc1 | 17.4 | -6.9 | -10.5 | 3.4 | -11.7
Cc1ccc(C)c(OCC(=O)Nc2ccc(N3CCOCC3)cc2)c1 | 0.4 | 6.7 | 0.0 | 6.3 | -2.0
CC1CCC(NC(=O)c2ccc(CS(=O)(=O)c3ccc(Cl)cc3)o2)CC1 (configuration not stated) | -18.2 | -24.4 | . | 22.9 | 1.2
CC(=O)c1ccc(OCC(C)Oc2ccc(C#N)cc2)cc1 (configuration not stated) | 2.8 | -9.6 | -6.5 | 22.5 | -3.2
COc1ccc(NC(=O)c2oc3ccccc3c2NC(=O)C2CCCCC2)c(OC)c1 | -2.1 | -3.3 | . | 1.8 | 0.8
C=CCOC(=O)C1=C[C@H](c2coc3ccccc3c2=O)C[C@H](OCc2ccc(CO)cc2)O1 | 22.5 | 6.1 | 42.7 | 7.5 | -3.0
O=C(C1CC1)N1CCc2cc(Br)cc(S(=O)(=O)N3CCN(c4cccc(C(F)(F)F)c4)CC3)c21 | 1.7 | -6.4 | . | 0.4 | -0.7

Screens (PubChem)
